GC-B act = GC-B (human) receptor activation; activation, % at 10 µM; HEK293-GC-B cells, CNP EC30, cGMP TR-FRET; 0% at EC30 CNP, 100% saturating CNP; hit rate 0.11% among 370,000;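 active = activation at 10 µM reaching about 35% in either raw or pattern-adjusted values, limit read from the data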
Target sequence (P20594 whole entry, looked up): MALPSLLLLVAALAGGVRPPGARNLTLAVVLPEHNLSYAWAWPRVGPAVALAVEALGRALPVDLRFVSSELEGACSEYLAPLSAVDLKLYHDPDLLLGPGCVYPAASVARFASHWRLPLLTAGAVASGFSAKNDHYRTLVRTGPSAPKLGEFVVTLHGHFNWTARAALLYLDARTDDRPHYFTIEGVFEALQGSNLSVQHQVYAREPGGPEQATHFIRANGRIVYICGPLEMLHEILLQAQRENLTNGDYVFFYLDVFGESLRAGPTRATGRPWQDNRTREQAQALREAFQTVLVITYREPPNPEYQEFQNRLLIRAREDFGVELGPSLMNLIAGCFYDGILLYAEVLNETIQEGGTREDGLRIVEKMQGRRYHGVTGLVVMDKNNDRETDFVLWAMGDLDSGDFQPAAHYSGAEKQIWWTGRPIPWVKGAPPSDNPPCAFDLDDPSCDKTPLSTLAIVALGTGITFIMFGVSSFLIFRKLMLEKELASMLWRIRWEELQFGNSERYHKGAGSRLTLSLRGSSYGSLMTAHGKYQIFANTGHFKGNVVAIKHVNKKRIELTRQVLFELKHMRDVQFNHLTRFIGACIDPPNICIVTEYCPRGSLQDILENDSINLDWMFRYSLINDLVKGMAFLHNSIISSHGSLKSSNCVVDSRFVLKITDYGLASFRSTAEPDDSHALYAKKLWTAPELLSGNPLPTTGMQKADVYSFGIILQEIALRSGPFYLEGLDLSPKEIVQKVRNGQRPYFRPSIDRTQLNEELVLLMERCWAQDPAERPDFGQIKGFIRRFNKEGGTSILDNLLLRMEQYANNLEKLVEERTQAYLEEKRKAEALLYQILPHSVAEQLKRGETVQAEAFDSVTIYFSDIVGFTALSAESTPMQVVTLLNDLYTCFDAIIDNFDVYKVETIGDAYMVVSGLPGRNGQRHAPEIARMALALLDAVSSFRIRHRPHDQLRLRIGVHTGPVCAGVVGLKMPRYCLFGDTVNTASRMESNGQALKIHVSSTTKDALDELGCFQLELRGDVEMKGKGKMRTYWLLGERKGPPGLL
A1 inh = inhibitors of the anti-apoptotic protein A1, read as caspase activation | MEF A1-2A-BIM cells, Caspase-Glo 3/7 luminescence, 3 h; percent of clofoctol response, vehicle zero | caspase activation, % (test concentration not listed) | hit rate 0.066% among 330,000 | AID 2462;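 active = over half of replicate activation scores above 10%, or exactly half above 10 with the replicate mean above 10; inconclusive = replicate mean below 10 yet half the replicates above 10; inactive = over half of replicates below 10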
H9c2 TAG inh = inhibitors of triacylglycerol accumulation; hit rate 0.66% among 230,000; H9c2 cells, Nile Red lipid (TAG) fluorescence; cells loaded with 200 µM oleic acid; inhibition, % at 12.5 µM; AID 651582;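 active = pattern-corrected inhibition of lipid staining of at least 50% with the nuclear-stain viability signal not falling by more than 50%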;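 note: 0% = DMSO wells and 100% = triacsin C control wells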
GC-A act = GC-A (human) enzyme activation. P16066. hit rate 0.14% among 370,000. HEK293 GC-A cells, cGMP TR-FRET, EC30 ANP; 0% at EC30 ANP, 100% saturating ANP. activation, % at 10 µM; in the data active = activation above about 40%
Efflux pump inh = antifungal efflux pump inhibition, Nile Red retention | S. cerevisiae Candida pump triplex | hit rate 0.44% among 330,000 | inhibition, % at 10 µM | AID 485275;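 active = plate passing quality check with inhibition over a set limit, or well fluorescence over plate mean plus 4 SD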;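 note: Nile Red retained in pooled yeast measured as flow cytometry median fluorescence; 0% = buffer negative control and 100% = Enniatin B positive control; higher means more Nile Red kept so more efflux inhibition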
HSV replic up = HSV replication enhancement. HSV replication augmentation in cells, fold increase. hit rate 0.005% among 220,000. maximum fold increase; in the data active = maximum fold increase above about 1.5; inconclusive = no clear call, values can overlap the other calls; tested in PC3 cells
Cmpd fluor yeast = flagged as fluorescent in efflux inhibitor counter-screen; shares compounds with Efflux pump inh; S. cerevisiae AD/pABC3, compound fluorescence, flow cytometry; fluorescence ratio to DMSO, % at 10 µM; hit rate 4% among 1,700; AID 588517;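 active = fluorescence ratio to DMSO above its plate's cutoff, the plate mean ratio plus 5 SD, cut at about 210% in these data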;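 note: unstained yeast with no Nile Red so the signal is compound autofluorescence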
Mdr1 pump inh = blocks the Candida albicans Mdr1 efflux pump in yeast; shares compounds with Efflux pump inh; S. cerevisiae AD/CaMDR1, Nile Red efflux, flow cytometry; inhibition, % at 10 µM; hit rate 1% among 1,700; AID 588518; in the data active = inhibition above about 26%;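 note: 0% = DMSO vehicle and 100% = reference inhibitor; higher means more Nile Red retained so more efflux inhibition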
Cdr2 pump inh = Candida Cdr2 efflux pump inhibition; shares compounds with Efflux pump inh; S. cerevisiae AD/CaCDR2, Nile Red retention, flow cytometry; Nile Red retention ratio vs DMSO, % at 10 µM; hit rate 4% among 1,700; AID 588520; in the data active = Nile Red retention ratio vs DMSO above about 190%;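 note: higher ratio means more blocking of Cdr2 efflux of the dye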
Cdr1 pump inh = Candida Cdr1 efflux pump inhibition; S. cerevisiae AD/CaCDR1, Nile Red efflux, flow cytometry; shares compounds with Efflux pump inh; hit rate 1% among 1,700; inhibition, % at 10 µM;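 active = inhibition above the screen-wide mean plus twice its standard deviation, cut at about 32% in these data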
* hit, by the source's call; i = inactive; ? = inconclusive; · = no result shown. Most compounds without a hit are left out; they make up all but 1% or so of the library.

SMILES	GC-B act	A1 inh	H9c2 TAG inh	GC-A act	Efflux pump inh	HSV replic up	Cmpd fluor yeast	Mdr1 pump inh	Cdr2 pump inh	Cdr1 pump inh
COc1cccc(NC(=O)c2cc([N+](=O)[O-])ccc2NCc2cccnc2)c1	6.2	0.0	·	9.9	-0.3	i	·	·	·	·
COC(=O)c1cc(-c2ccc(C)c(C)c2)c(=O)n2c1CCC2	-3.8	·	·	3.6	·	·	·	·	·	·
O=C(NCC1CCCO1)c1ccc(Br)c(S(=O)(=O)N2CCOCC2)c1 (centres undefined)	-0.5	0.6	6.6	0.1	24.2*	·	98.2	-0.2	106.0	0.3
CC(C)CCN(C)C1CCN(C(=O)Nc2ccc(Cl)cc2)CC1	-1.8	·	·	-1.2	·	·	·	·	·	·
CCOc1ccc(S(=O)(=O)N2CCCCCC2)cc1	2.9	-0.2	·	-2.3	9.8*	i	107.9	-0.1	99.6	0.0
CC(C)CC(C(=O)OCC(=O)Nc1cccc(Cl)c1)N1C(=O)C2CC=CCC2C1=O (centres undefined)	1.3	0.8	·	-0.4	2.7*	i	102.2	0.1	114.4	-0.1
Nc1ccc(N(CCO)CCO)cc1	-4.7	-0.3	2.9	-15.2	0.2	i	·	·	·	·
O=C(CSc1ccccc1)N1CCC(Oc2cccnc2)CC1	-2.8	·	·	-0.5	·	·	·	·	·	·
O=C(OC12CCCN(C1)/C(=C/c1ccncc1)C2)c1ccc(F)cc1 (centres undefined)	10.2	·	·	-0.9	·	·	·	·	·	·
CCCCCCC(=O)NC1CCCCN(Cc2cccc(Cl)c2)C1=O (centres undefined)	2.5	·	·	-6.0	·	·	·	·	·	·
Cc1c2ccncc2cc2c1[nH]c1ccccc12	-9.3	·	41.5	-11.5	·	·	93.7	0.0	116.2	0.1
Cc1ccc(NC(=O)NC2CCCc3ccccc32)cc1 (centres undefined)	-1.1	0.9	-6.7	0.1	0.1	·	·	·	·	·
O=C(Oc1c(-c2ccccc2)c(=O)n2c3c(cccc13)CC2)c1ccco1	3.7	0.2	5.5	-0.7	-0.1	i	96.6	-0.4	106.3	0.1
Cc1ccc(-n2c(SCC(=O)Nc3ccccc3-c3ccccc3)nnc2-c2cccs2)cc1	-8.1	·	·	-11.9	·	·	·	·	·	·
O=C(OCCN1CCN(C2CN(Cc3cn(Cc4ccccc4Cl)nn3)S(=O)(=O)C2)CC1)c1cccs1 (centres undefined)	1.8	·	·	1.9	·	·	·	·	·	·
CCOc1ccc(NC(=O)CN2CCCN(c3ccc(OC)cc3)CC2)cc1	-1.6	·	·	-1.2	·	·	·	·	·	·
COc1ccc(C(CCN2CCCC2)c2c(OC)cc(OC)c3c(-c4ccccc4)cc(=O)oc23)cc1 (centres undefined)	-1.1	-0.8	6.5	2.1	0.0	i	·	·	·	·
COc1ccccc1CC(=O)O/N=C(\N)c1ccccn1	0.6	0.0	-4.6	6.3	-0.1	i	·	·	·	·
COc1ccc(S(=O)(=O)Nc2ccc3c(c2)N(C(C)=O)CCC3)cc1OC	11.7	0.4	3.9	4.1	1.0*	·	105.6	0.0	100.1	0.3
CCCc1c(C(=O)N/N=C/c2c(OC)ccc3ccccc23)nnn1-c1nonc1N	14.4	1.3	·	9.6	0.4	·	104.5	0.1	102.9	0.0
CCC(C)(C)C1CCC2(CC1)NC(=O)N(CC(=O)Nc1nc(-c3ccc(C)cc3)cs1)C2=O (centres undefined)	4.6	0.5	·	6.7	-0.1	i	·	·	·	·
Cc1nn(-c2ccc(N3CCOCC3)nn2)c(C)c1CCC(=O)NCc1ccc(F)cc1	3.4	-0.1	·	-0.3	0.1	·	·	·	·	·
O=C(c1ccc2c(c1)OCO2)N1CCC2(CC1)Oc1ccc(Cl)cc1C(=O)C21CC(c2ccccc2)=NO1 (centres undefined)	-3.4	0.1	27.6	0.7	0.0	i	93.7	-0.5	86.7	-0.5
COC/C=C/C1=CC2=CC(=O)C(C)(OC(=O)c3cnc4ccccc4n3)C(=O)C2=CN1Cc1ccccc1 (centres undefined)	6.6	0.3	3.8	-0.6	0.3	i	·	·	·	·
Cc1cnc(NC(=O)c2cc(S(=O)(=O)N(C)C)ccc2N2CCCC2)s1	8.1	1.1	-1.1	3.1	0.2	·	·	·	·	·
SMILES	GC-B act	A1 inh	H9c2 TAG inh	GC-A act	Efflux pump inh	HSV replic up	Cmpd fluor yeast	Mdr1 pump inh	Cdr2 pump inh	Cdr1 pump inh
c1ccc(-c2sc3ccccc3c2-c2ccc(OCCN3CCCCC3)cc2)cc1	0.2	?	17.4	0.1	-0.4	·	·	·	·	·
COc1ccc(-c2cn(-c3ccc(C)cc3)c(=O)n2CC(=O)Nc2ccc(OC)cc2OC)cc1	-1.8	1.4	20.7	-1.5	0.1	i	·	·	·	·
Cc1cc(F)ccc1S(=O)(=O)Nc1ccccc1C(=O)Nc1ncn[nH]1	-1.2	0.0	·	-2.5	0.0	i	·	·	·	·
Cc1ccc(Cn2nnc3c(=O)[nH]c(C4CCN(S(=O)(=O)c5ccccc5)CC4)nc32)cc1	-5.1	0.3	·	-2.9	-0.2	i	102.2	-0.5	110.3	-0.1
Cc1cc(C)c(OCC(=O)Nc2ccccc2N2CCOCC2)c(C)c1	-0.6	0.9	·	6.6	10.6*	i	86.5	-0.2	110.3	0.1
c1ccc(-c2nnc3n2N=C(c2ccc4ccccc4c2)CS3)nc1	9.8	·	·	5.9	·	·	·	·	·	·
Cc1ccc(Oc2nc(CN3CCOCC3)nc3sc4c(c23)CCC(C)C4)cc1 (centres undefined)	-8.3	-0.5	·	-1.4	-0.3	i	·	·	·	·
O=C(Nc1ccccc1Oc1ccccc1)NC1CCCCN(Cc2cccc(Cl)c2)C1=O (centres undefined)	-2.3	·	·	6.2	·	·	·	·	·	·
CCCN(CCC)C(=O)c1cc2c(=O)[nH]c3ccc(C)cc3c2s1	8.1	-0.1	8.3	10.9	0.0	i	·	·	·	·
CC(=O)N1CCN(c2cc(C)nc3nc(C)nn23)CC1	-0.7	·	·	0.1	·	·	·	·	·	·
COc1ccc(CC(=O)Nc2c3c(nn2C(C)(C)C)CS(=O)C3)cc1 (centres undefined)	-1.9	0.0	9.9	3.7	1.8*	i	114.3	-0.2	99.6	-0.1
O=C1CCCN1CCCNc1ccc2nnc(CCC(=O)N3CCN(c4ccccc4)CC3)n2n1	-1.2	0.2	·	-0.8	1.3*	·	98.9	-0.1	89.9	0.0
COC(=O)CNC(=O)CNC1(C(=O)NCCc2c[nH]c3ccccc23)CCCCC1	-2.0	·	·	-0.3	·	·	·	·	·	·
Cc1cccc(NS(=O)(=O)c2ccc(C3CCCCC3)cc2)n1	0.1	0.9	·	2.7	8.2*	i	99.0	-0.1	102.9	0.0
